# ChEMBL document CHEMBL1961873, “Compounds: GSK PKIS; Assays: Nanosyn kinase panel” (2012)
# Legend:
# [1] = target: T1, Serine/threonine-protein kinase D2 (Homo sapiens) (UniProt Q9BZL6); conditions: at 1 µM;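 further: mean value of PRKD2 inhibition, from the GSK PKIS screening panel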
# T1 sequence (whole entry): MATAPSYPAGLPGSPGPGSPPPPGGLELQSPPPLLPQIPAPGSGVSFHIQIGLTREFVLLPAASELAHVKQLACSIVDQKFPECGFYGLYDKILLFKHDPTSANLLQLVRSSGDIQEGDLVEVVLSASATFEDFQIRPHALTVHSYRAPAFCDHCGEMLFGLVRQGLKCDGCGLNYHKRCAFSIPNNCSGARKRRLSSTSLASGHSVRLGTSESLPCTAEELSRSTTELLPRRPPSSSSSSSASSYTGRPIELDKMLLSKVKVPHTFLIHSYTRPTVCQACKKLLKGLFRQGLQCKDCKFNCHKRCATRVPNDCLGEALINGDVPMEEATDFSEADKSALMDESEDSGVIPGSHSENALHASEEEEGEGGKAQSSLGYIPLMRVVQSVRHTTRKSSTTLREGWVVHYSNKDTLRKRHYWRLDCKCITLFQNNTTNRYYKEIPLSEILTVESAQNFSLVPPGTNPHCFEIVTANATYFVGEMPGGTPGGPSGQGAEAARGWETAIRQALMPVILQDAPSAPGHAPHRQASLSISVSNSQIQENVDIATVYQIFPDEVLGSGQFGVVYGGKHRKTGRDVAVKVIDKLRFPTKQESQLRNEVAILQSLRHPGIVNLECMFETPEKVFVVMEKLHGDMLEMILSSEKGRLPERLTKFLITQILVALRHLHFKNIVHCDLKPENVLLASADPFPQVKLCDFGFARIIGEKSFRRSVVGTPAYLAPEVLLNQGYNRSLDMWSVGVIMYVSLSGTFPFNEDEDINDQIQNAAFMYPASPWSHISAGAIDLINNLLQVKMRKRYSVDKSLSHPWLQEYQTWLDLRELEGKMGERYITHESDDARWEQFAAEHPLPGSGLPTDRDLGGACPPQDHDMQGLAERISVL
# [2] = target: T2, Serine/threonine-protein kinase D3 (Homo sapiens) (UniProt O94806); conditions: at 0.1 µM
# T2 sequence (whole entry): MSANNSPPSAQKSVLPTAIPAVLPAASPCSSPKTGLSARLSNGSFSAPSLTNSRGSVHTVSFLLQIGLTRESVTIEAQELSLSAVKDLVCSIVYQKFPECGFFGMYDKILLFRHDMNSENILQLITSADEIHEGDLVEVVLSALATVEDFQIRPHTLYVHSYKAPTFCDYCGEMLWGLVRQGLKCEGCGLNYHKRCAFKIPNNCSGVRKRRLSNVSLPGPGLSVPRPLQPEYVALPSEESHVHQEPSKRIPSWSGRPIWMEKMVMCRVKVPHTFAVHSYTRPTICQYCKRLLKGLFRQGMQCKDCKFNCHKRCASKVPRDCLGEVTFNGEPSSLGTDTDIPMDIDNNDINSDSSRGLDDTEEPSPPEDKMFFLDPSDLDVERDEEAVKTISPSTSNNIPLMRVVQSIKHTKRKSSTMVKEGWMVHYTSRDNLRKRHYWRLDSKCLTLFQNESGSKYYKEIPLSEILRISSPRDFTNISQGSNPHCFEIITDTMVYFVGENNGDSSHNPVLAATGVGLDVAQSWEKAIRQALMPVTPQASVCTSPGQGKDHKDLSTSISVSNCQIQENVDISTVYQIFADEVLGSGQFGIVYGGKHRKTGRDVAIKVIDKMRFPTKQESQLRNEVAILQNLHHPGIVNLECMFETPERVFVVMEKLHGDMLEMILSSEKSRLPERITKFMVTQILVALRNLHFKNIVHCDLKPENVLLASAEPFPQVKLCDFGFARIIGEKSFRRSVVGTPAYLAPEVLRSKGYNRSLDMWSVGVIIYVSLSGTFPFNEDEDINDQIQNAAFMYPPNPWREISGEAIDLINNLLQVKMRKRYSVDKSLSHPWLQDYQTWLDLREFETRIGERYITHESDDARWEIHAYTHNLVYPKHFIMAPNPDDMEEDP
# [3] = target: T2, Serine/threonine-protein kinase D3 (Homo sapiens); conditions: at 1 µM
# [4] = target: T3, cGMP-dependent protein kinase 1 (Homo sapiens) (UniProt Q13976); conditions: at 0.1 µM
# T3 sequence (whole entry): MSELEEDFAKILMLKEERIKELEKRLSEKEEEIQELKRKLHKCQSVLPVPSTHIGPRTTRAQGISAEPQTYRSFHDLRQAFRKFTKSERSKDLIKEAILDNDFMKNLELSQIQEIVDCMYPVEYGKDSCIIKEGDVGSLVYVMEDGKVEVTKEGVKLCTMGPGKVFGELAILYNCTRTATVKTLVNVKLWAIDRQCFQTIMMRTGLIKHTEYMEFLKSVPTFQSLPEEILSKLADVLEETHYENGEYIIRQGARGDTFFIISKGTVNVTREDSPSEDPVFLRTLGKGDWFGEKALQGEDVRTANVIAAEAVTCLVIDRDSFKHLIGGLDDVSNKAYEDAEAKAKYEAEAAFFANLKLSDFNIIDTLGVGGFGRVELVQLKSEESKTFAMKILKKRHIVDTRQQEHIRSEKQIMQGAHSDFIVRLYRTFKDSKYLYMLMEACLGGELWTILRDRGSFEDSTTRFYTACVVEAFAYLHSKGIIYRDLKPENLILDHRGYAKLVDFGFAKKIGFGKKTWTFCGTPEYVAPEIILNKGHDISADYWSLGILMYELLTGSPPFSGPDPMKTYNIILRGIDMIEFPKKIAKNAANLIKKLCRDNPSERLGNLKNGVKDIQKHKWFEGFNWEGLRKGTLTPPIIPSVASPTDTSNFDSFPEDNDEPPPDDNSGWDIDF
# [5] = target: T3, cGMP-dependent protein kinase 1 (Homo sapiens); conditions: at 1 µM
# [6] = target: T4, cGMP-dependent protein kinase 2 (Homo sapiens) (UniProt Q13237); conditions: at 0.1 µM
# T4 sequence (whole entry): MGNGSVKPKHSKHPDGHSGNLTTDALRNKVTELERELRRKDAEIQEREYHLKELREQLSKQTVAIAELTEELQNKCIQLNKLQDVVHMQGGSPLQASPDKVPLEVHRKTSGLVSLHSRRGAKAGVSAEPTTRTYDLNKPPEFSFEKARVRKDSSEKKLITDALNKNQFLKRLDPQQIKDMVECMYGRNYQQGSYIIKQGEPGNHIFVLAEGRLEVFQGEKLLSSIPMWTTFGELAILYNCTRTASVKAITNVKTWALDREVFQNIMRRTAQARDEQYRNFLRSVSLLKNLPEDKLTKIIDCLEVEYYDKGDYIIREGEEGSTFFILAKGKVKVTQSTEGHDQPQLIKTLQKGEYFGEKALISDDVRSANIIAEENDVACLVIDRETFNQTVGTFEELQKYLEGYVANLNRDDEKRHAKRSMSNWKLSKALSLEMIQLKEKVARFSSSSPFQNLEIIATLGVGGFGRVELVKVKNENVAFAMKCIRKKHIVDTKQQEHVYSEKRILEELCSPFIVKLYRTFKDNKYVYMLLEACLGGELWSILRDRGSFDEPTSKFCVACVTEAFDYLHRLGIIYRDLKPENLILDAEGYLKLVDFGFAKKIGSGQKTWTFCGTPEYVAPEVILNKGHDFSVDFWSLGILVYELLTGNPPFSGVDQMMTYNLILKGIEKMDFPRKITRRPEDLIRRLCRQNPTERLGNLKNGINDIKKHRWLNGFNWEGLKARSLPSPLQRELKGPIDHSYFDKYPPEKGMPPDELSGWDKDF
# [7] = target: T4, cGMP-dependent protein kinase 2 (Homo sapiens); conditions: at 1 µM
# [8] = target: T5, cAMP-dependent protein kinase catalytic subunit PRKX (Homo sapiens) (UniProt P51817); conditions: at 0.1 µM
# T5 sequence (whole entry): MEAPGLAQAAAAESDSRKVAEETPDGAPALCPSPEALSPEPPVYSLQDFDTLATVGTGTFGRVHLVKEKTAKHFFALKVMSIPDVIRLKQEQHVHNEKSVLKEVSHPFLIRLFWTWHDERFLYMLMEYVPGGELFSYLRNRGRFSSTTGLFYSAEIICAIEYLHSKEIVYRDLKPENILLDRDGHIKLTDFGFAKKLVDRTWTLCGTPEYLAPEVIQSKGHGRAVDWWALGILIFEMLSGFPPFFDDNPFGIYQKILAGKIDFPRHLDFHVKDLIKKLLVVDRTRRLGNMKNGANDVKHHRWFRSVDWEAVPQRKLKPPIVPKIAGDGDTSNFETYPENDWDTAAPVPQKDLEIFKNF
# [9] = target: T5, cAMP-dependent protein kinase catalytic subunit PRKX (Homo sapiens); conditions: at 1 µM
# [10] = target: Rho-associated protein kinase 1 (Homo sapiens) (UniProt Q13464); conditions: at 0.1 µM
# [11] = target: Rho-associated protein kinase 1 (Homo sapiens) (UniProt Q13464); conditions: at 1 µM
# [12] = target: Rho-associated protein kinase 2 (Homo sapiens) (UniProt O75116); conditions: at 0.1 µM
# [13] = target: Rho-associated protein kinase 2 (Homo sapiens) (UniProt O75116); conditions: at 1 µM
# [14] = target: Ribosomal protein S6 kinase alpha-1 (Homo sapiens) (UniProt Q15418); conditions: at 0.1 µM
# [15] = target: Ribosomal protein S6 kinase alpha-1 (Homo sapiens) (UniProt Q15418); conditions: at 1 µM
# [16] = target: Ribosomal protein S6 kinase alpha-3 (Homo sapiens) (UniProt P51812); conditions: at 0.1 µM
# [17] = target: Ribosomal protein S6 kinase alpha-3 (Homo sapiens) (UniProt P51812); conditions: at 1 µM
# [18] = target: Ribosomal protein S6 kinase alpha-2 (Homo sapiens) (UniProt Q15349); conditions: at 0.1 µM
# [19] = target: Ribosomal protein S6 kinase alpha-2 (Homo sapiens) (UniProt Q15349); conditions: at 1 µM
# [20] = target: Ribosomal protein S6 kinase alpha-6 (Homo sapiens) (UniProt Q9UK32); conditions: at 0.1 µM;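 further: reported value is the mean inhibition of RSK4, from the GSK PKIS kinase inhibitor screen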
# Chain of Ribosomal protein S6 kinase alpha-3 (Homo sapiens) (P51812 whole entry): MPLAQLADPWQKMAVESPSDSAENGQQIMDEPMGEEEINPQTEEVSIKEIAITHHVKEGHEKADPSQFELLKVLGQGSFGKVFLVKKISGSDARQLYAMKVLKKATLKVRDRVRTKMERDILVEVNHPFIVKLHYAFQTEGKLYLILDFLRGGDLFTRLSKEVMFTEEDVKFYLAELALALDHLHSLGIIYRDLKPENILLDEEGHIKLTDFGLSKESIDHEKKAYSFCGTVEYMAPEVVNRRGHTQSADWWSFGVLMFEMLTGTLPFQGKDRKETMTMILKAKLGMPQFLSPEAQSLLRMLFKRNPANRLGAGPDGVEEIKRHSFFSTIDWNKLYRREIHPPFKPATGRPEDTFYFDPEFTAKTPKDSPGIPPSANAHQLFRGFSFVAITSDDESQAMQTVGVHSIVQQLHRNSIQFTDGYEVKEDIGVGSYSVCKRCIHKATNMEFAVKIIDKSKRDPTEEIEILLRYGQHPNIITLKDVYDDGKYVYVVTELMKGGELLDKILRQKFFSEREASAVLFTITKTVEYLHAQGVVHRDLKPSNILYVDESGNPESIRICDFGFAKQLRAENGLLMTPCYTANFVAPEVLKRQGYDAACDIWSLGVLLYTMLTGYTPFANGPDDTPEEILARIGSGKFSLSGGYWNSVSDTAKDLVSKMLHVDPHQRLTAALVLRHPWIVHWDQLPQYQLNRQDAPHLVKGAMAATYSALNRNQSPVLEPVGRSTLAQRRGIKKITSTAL
# Chain of Ribosomal protein S6 kinase alpha-1 (Homo sapiens) (Q15418 whole entry): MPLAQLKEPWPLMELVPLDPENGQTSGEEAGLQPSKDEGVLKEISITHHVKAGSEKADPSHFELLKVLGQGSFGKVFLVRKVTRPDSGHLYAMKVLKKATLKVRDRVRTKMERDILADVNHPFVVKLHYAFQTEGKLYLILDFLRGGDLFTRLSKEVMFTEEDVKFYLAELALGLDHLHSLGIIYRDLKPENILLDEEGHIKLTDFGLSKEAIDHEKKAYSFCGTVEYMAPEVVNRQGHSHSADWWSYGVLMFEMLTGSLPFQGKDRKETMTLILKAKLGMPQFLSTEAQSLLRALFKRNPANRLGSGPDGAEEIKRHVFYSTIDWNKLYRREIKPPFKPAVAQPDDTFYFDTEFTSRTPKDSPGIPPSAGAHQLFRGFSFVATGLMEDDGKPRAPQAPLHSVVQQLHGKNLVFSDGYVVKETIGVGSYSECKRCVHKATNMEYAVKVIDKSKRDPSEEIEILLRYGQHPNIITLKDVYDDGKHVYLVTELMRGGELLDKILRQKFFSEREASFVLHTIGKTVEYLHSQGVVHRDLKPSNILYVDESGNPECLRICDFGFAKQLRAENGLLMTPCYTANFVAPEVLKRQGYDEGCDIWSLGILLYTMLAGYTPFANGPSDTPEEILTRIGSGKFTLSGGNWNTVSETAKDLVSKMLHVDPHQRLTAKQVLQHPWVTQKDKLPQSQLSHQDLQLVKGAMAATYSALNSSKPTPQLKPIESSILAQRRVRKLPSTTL
# Chain of Ribosomal protein S6 kinase alpha-2 (Homo sapiens) (Q15349 whole entry): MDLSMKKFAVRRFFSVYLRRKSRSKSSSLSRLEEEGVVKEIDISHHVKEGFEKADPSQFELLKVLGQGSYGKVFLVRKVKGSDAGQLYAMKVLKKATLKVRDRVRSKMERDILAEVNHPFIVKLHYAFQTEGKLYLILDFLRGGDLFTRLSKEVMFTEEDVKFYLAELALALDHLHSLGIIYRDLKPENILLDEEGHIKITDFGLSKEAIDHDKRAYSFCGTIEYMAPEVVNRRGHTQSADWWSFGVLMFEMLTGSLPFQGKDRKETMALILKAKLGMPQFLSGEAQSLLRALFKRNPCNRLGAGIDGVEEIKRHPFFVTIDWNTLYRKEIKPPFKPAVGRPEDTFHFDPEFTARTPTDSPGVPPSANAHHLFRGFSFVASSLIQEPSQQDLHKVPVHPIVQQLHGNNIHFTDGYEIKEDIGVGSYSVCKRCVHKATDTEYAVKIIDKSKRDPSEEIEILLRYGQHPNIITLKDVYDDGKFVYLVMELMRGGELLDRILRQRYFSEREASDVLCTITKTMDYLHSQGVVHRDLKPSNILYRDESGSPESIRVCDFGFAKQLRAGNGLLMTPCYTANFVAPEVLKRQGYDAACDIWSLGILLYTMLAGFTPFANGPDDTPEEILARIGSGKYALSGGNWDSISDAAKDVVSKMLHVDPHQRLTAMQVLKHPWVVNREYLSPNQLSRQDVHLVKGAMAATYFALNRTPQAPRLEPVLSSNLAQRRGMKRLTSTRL
# Chain of Rho-associated protein kinase 2 (Homo sapiens) (O75116 whole entry, looked up): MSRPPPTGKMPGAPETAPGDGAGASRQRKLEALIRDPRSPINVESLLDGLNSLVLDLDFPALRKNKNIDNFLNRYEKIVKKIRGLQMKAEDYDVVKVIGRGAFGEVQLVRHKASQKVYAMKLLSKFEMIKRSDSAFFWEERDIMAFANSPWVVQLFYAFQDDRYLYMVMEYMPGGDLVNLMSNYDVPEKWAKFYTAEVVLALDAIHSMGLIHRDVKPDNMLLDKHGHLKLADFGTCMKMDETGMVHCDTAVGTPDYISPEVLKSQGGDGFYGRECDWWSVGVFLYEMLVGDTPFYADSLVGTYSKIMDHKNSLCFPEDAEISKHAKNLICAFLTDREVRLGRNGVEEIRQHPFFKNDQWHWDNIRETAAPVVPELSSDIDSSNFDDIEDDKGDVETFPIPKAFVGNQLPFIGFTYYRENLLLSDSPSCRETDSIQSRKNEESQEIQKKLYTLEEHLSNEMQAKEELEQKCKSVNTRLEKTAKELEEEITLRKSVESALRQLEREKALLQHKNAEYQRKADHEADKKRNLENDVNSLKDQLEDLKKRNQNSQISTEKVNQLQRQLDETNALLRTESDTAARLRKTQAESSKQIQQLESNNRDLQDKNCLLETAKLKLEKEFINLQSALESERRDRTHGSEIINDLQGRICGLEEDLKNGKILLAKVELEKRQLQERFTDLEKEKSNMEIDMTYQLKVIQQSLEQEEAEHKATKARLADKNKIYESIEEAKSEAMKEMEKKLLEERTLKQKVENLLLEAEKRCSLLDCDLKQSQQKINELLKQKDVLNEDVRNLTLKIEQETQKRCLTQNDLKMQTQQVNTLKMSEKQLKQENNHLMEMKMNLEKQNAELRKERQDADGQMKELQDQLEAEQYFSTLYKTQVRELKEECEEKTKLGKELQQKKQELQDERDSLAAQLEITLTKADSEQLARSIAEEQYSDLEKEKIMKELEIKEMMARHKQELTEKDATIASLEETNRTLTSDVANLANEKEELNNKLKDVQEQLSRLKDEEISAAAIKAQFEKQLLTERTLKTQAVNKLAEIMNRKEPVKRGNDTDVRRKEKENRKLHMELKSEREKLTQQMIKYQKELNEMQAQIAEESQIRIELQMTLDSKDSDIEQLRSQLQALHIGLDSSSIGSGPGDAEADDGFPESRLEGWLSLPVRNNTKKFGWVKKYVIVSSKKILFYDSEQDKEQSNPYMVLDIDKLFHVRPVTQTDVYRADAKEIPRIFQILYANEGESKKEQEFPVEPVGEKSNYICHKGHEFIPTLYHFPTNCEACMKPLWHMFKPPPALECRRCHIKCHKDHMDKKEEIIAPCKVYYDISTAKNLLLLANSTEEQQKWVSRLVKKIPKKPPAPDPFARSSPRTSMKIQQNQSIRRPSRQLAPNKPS
# Chain of Rho-associated protein kinase 1 (Homo sapiens) (Q13464 2-1354 limits assumed): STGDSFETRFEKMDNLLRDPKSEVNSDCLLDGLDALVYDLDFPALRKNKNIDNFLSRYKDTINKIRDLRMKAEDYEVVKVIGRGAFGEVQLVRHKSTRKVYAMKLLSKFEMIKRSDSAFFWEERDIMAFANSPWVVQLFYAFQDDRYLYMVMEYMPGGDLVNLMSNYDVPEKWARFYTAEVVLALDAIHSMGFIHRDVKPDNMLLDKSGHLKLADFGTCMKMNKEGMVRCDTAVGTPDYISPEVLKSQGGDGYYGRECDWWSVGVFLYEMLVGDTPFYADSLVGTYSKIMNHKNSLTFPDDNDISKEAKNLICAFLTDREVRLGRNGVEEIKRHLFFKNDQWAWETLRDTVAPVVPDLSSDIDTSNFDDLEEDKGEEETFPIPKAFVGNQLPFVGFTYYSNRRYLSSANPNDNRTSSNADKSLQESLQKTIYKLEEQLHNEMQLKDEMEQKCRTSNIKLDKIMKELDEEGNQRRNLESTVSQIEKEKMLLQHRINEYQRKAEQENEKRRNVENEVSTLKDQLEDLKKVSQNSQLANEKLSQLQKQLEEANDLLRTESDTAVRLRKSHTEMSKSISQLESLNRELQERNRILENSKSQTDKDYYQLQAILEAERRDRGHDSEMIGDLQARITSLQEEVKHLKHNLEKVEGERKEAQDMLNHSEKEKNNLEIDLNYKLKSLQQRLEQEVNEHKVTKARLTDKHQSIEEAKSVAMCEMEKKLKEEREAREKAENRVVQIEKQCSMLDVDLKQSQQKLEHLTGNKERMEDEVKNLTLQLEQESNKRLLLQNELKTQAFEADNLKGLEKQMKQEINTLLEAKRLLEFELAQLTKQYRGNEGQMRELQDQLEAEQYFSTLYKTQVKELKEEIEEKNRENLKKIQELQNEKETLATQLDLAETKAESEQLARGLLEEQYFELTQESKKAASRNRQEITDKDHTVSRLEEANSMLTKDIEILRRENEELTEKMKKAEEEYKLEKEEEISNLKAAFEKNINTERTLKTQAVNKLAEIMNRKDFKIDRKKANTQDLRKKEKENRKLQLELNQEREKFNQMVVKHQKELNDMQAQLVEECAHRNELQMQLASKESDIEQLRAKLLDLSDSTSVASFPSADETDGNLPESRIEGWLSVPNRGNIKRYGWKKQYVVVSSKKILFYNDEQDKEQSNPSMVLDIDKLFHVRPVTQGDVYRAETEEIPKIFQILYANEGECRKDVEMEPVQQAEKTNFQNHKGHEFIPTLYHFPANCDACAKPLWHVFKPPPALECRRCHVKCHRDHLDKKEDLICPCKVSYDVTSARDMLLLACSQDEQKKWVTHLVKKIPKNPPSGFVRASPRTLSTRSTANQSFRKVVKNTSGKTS
Structure (SMILES),inhibition [1] [%],inhibition [2] [%],inhibition [3] [%],inhibition [4] [%],inhibition [5] [%],inhibition [6] [%],inhibition [7] [%],inhibition [8] [%],inhibition [9] [%],inhibition [10] [%],inhibition [11] [%],inhibition [12] [%],inhibition [13] [%],inhibition [14] [%],inhibition [15] [%],inhibition [16] [%],inhibition [17] [%],inhibition [18] [%],inhibition [19] [%],inhibition [20] [%]
Fc1ccc(-c2nn3ccccc3c2-c2ccncc2)cc1,5.87,3.07,4.89,3.89,5.24,2.4,3.57,1.41,3.65,5.05,4.95,5.66,3.03,1.48,4.42,1.87,3.24,0.67,1.19,1.1
COc1cc(N2CCN(C(C)C)CC2)ccc1Nc1nc(Nc2ccc(F)cc2C(N)=O)c2cc[nH]c2n1,83.9,38.8,79.8,11.5,55,6,25.4,5.37,5.35,1.79,23.5,4.69,29.1,22,65.3,15,57,8.2,43.7,14.5
O=C(Nc1n[nH]c2cc(-c3ccc(F)cc3)ccc12)C1CC1,4.37,3.68,5.25,4.3,6.58,3.33,5.58,2.23,3.66,6.12,9.51,7.81,9.75,6.62,9.5,4.78,9.26,3.68,6.96,1.52
CNC(=O)c1cc(-c2ccc(F)cc2)cc(-c2ccc(S(=O)(=O)N3CCCC3)cc2)c1N,1.98,3.24,3.34,1.61,2.76,1.41,0.53,2.59,1.29,1.6,1.95,1.69,2.18,0.9,1.77,1.31,1.69,2.73,2.91,0.1
CN1CCC(n2cnc(-c3ccc(F)cc3)c2-c2ccnc(Nc3ccccc3)n2)CC1,46.5,6.42,43.5,1.69,3.29,0.99,5.8,1.37,1.71,-0.46,0.32,0.82,3.27,1.76,4.83,1.15,3.9,2.93,2.91,3.17
N#Cc1c(NC(=O)CN2CCOCC2)sc2c1CCCC2,6.36,4.08,6.46,3.2,4.74,2.59,2.65,2.18,3.49,0.84,0.87,5.37,3.55,2.13,3.62,1.56,0.9,1.89,1.68,1.4
